Values joined by “and” are separate entries in the source; they are usually repeats but may differ in a detail not shown here. Equal entries are not always repeated. Active and inactive are the calls of the source.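 Rule for the calls, unless noted: active = thallium flux through the channel raised or lowered by more than 3 SD from vehicle-only wells, actives on both sides; inactive = the rest.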
Legend:
[1] = Wnt pathway potentiators raising nuclear beta-catenin – imaging, WNT3A-conditioned medium, mouse C2C12, NPC library, primary screen (AID 1117326; in the data active = nuclear beta-catenin stimulation mostly above about 4.2%, no sharp cut-off; inactive = mostly below about 10%); settings: stronger effect = higher value
[2] = stimulators of insulin release from INS-1E, primary screen, cell-based, 5 mM glucose, NPC library (AID 1117329;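 active = compound raises insulin release from rat beta cells at 5 mM glucose, no numeric limit stated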); settings: rat INS-1E insulin secretion, at 10 µM, stronger effect = higher value
[3] = growth inhibition of GSK3B-pretreated HCT116 cells – cell-based, CellTiter-Glo, 0.2 to 20 µM (AID 1117336;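 active = compounds lowering colon cancer cell viability after pretreatment blocking the GSK3B kinase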); settings: HCT116 viability after GSK3B inhibitor, at 20 µM, stronger effect = higher value
[4] = inhibition of endothelial tube formation, primary screen, imaging, VEGF stimulated, CD31 staining, tube area, NPC library (AID 1117340;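 active = compound that reduces growth-factor-driven endothelial tube area in a mixed cell culture, no cutoff stated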); settings: VEGF-stimulated ADSC/ECFC co-culture, at 10 µM, stronger effect = higher value
[5] = GLP1 release stimulators, primary, NCI-H716, NPC library (AID 1117341;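 active = compound raises GLP1 secretion from the human gut endocrine cells, with no numeric limit stated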); settings: NCI-H716 cells, at 10 µM, stronger effect = higher value
[6] = HCT116 colon cancer cell growth inhibition, primary screen, CellTiter-Glo luminescence, NPC library (AID 1117342;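 active = compounds that lower survival of HCT116 colon cancer cells in the luminescence readout, no numeric limit stated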); settings: at 20 µM (top of the series)
[7] = reduced SW480 viability measured with CellTiter-Glo, NPC library, primary (AID 1117343;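 active = compounds that lower viability of the colon cancer cells in the luminescence readout, with no numeric limit stated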); settings: CellTiter-Glo luminescence; at 20 µM (top of the series)
[8] = NPC library primary testing for decreased DLD-1 cell viability via CellTiter-Glo (AID 1117346;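 active = compounds that lower survival of DLD-1 colon cancer cells in the luminescence readout, no cutoff given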); settings: DLD-1 viability, CellTiter-Glo luminescence; at 20 µM (top of the series)
[9] = molecular target: 6-phosphogluconate dehydrogenase, decarboxylating (Homo sapiens) (UniProt P52209); experiment: inhibition of human phosphogluconate dehydrogenase – biochemical, recombinant enzyme, NADPH absorbance, primary screen (AID 1159550;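 active = at least 20% inhibition of 6-phosphogluconate dehydrogenase activity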); settings: recombinant 6PGD, NADPH absorbance 341 nm; at 10 µM; stronger effect = higher value
Chain of 6-phosphogluconate dehydrogenase, decarboxylating (Homo sapiens) (P52209 whole entry, looked up): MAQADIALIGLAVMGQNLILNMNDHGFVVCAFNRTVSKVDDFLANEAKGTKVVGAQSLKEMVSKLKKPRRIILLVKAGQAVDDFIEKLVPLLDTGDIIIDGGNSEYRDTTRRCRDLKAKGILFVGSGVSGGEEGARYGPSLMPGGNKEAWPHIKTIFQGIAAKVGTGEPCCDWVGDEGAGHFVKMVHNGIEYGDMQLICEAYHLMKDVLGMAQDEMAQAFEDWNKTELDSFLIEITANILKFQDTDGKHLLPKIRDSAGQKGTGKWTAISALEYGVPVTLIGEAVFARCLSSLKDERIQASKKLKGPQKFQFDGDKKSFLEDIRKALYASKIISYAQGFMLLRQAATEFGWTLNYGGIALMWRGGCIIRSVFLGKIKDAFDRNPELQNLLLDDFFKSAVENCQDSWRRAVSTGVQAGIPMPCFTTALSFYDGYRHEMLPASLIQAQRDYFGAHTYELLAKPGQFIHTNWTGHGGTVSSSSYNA

[10] = modulation of C. elegans fzo-1 (AID 1259413; call rule not given here;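 note: fzo-1 mutant C. elegans worms in liquid wells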); settings: C. elegans fzo-1 modulator screen, mean read-out; stronger effect = higher value
[11] = EMT-state selective cytotoxicity in co-culture – imaging, PC-3E GFP, TEM4-18 mCherry, primary screen (AID 1345086;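 active = compounds killing one labelled cell type while sparing the other, by normalised counts and ratio limits, not self-fluorescent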;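 for all read-outs here: cells exposed to compound for 72 h before imaging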;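 for red/green cell ratio (normalised): normalised mesenchymal count divided by normalised epithelial count so high means epithelial killing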); settings: PC-3E GFP / TEM4-18 mCherry co-culture, imaging cell counts, at 1 µM; for red/green cell ratio (normalised): actives lie on both sides, counts scaled to control wells, 1 = unselective
[12] = MELAS cybrid and Rieske KO viability enhancers – cell-based, MELAS cybrids, Rieske KO mouse fibroblasts, CellTiter-Glo, primary screen (AID 1508586;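 active = mean z-score across replicates of 1.96 or higher in either the MELAS or the Rieske mutant cell line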;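 note: z relative to plate mean and SD of compound and empty wells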); settings: low glucose
[13] = molecular target: NAD(+) hydrolase SARM1 (Homo sapiens) (UniProt Q6SZW1); experiment: blocking NAD cleavage by SARM1 SAM-TIR – cell lysate, NAD-Glo luminescence (AID 1508614;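 active = compound whose remaining NAD level is above about 45 nM, limit read from the data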;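 note: higher remaining NAD means stronger inhibition of SARM1 NADase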); settings: SAM-TIR HEK293T lysate NADase, at 1 µM, stronger effect = higher value
Chain of NAD(+) hydrolase SARM1 (Homo sapiens) (Q6SZW1 whole entry, looked up, the tested form may be a part): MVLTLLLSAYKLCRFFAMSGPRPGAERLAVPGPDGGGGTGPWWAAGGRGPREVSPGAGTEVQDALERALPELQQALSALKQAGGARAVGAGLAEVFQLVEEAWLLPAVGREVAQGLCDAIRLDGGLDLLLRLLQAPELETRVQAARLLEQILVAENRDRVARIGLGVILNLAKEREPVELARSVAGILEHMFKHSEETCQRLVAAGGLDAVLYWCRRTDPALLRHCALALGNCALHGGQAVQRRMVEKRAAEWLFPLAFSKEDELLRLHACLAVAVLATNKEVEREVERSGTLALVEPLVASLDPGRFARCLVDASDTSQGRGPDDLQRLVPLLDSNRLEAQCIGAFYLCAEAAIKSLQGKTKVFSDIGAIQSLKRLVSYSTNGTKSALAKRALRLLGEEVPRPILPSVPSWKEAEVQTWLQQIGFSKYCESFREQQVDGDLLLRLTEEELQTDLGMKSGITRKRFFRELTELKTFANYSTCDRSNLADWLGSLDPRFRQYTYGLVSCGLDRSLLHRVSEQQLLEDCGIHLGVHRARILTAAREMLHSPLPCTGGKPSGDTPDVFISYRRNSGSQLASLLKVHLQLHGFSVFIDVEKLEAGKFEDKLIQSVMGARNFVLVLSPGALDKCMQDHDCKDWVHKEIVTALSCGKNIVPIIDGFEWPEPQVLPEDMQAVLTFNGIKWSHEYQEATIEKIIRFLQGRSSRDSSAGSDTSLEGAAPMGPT

[14] = molecular target: Mitogen-activated protein kinase 7 (Homo sapiens) (UniProt Q13164); experiment: Gal4-ERK5 driven luciferase induction – cell-based, HTS, primary screen (AID 1508626;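 active = luciferase signal above three times the same-plate solvent-only control wells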;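 note: luciferase driven by Gal4-ERK5 fusion binding five Gal4 sites before minimal TATA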); settings: HeLa Gal4-ERK5 transactivation, 18 h, at 5 µM, stronger effect = higher value
Chain of Mitogen-activated protein kinase 7 (Homo sapiens) (Q13164 whole entry, looked up, the tested form may be a part): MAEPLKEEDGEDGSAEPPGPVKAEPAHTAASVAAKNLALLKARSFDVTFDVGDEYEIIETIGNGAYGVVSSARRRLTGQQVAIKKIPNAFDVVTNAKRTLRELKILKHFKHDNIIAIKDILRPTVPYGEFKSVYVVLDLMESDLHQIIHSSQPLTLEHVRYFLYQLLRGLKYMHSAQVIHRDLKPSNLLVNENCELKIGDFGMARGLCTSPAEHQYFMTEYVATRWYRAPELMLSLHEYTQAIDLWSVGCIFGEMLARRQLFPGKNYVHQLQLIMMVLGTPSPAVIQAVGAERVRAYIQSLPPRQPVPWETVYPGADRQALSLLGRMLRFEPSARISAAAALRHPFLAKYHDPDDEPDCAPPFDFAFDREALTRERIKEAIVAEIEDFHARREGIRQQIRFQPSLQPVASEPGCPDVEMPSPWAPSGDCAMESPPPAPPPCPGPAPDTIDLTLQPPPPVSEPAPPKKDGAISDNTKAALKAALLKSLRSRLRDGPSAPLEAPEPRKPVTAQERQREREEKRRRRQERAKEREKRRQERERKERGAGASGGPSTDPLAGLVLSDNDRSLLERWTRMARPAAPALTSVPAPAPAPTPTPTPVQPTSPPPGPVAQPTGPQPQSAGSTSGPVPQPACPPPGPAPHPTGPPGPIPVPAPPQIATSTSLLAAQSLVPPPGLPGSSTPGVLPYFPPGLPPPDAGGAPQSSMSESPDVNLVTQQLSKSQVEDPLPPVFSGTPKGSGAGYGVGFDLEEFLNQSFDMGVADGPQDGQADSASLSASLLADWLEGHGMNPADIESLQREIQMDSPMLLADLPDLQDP

F380Y = experiment: BK channel mutant inhibitors and activators – cell-based, U2OS BacMam, thallium flux, beta subunits, selectivity assay, profiling panel (AID 1259406); settings: U2OS BacMam BK variants, at 30 µM;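 note: initial slope of Thallos dye fluorescence rise after thallium is added; log ratio against the mean of 0.3% DMSO vehicle wells on the same plate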
F380Y/beta1 = experiment: as above; settings: U2OS BacMam BK variants, at 30 µM
F380Y/beta2Delta = experiment: as above; settings: U2OS BacMam BK variants, at 30 µM
[15] = measured here: epithelial PC-3E GFP cell survival
[16] = measured here: mesenchymal TEM4-18 mCherry cell survival
[17] = MELAS cybrid survival, CellTiter-Glo 48 h, stronger effect = higher value
[18] = Rieske KO mouse fibroblast survival, CellTiter-Glo 72 h

C=CC[N+]1([C@H]2C[C@H]3[C@@H]4CC[C@H]5C[C@H](OC(C)=O)[C@@H](N6CCCCC6)C[C@]5(C)[C@H]4CC[C@]3(C)[C@H]2OC(=O)CC)CCCCC1
inactive: nuclear beta-catenin stimulation ([1]; at 10 µM) -0.1% | insulin secretion stimulation [2] 1.45% | viability decrease [3] 27.6% | tube area decrease [4] -8.7% | GLP1 secretion stimulation [5] 8.2% | inhibition of viability [6] 32.5% | viability decrease (inhibition) [7] 23.4% | viability decrease (inhibition) [8] -2.8%
-2.6%: nuclear beta-catenin stimulation ([1]; stimulation, at 2 µM)

COc1ccc(CC2c3cc(OC)c(OC)cc3CCN2CCC(=O)OCCCCCOC(=O)CCN2CCc3cc(OC)c(OC)cc3C2Cc2ccc(OC)c(OC)c2)cc1OC (stereo not given)
0.5%: nuclear beta-catenin stimulation ([1]; stimulation, at 2 µM)
inactive: nuclear beta-catenin stimulation ([1]; at 10 µM) -1.1% | insulin secretion stimulation [2] 2.2% | viability decrease [3] -6.9% | tube area decrease [4] -3.5% | GLP1 secretion stimulation [5] -3.9% | inhibition of viability [6] -6.4% | viability decrease (inhibition) [7] 39.7% | viability decrease (inhibition) [8] -10.6%

Clc1cccc(Cl)c1NC1=NCCN1
1.52: normalised cell number [11, 16]
0.7%: nuclear beta-catenin stimulation ([1]; stimulation, at 2 µM)
1.33: normalised cell number [11, 15]
inactive: nuclear beta-catenin stimulation ([1]; at 10 µM) 0.7% | insulin secretion stimulation [2] 1.9% | viability decrease [3] -10.4% | tube area decrease [4] -5.1% | GLP1 secretion stimulation [5] 1% | inhibition of viability [6] -0.6% | viability decrease (inhibition) [7] -15.3% | viability decrease (inhibition) [8] -4.9% | inhibition [9] 13.3% | mean signal [10] 231 | red/green cell ratio (normalised) [11] 1.14 | z-score [12, 17] -0.353 and 0.0276 and 0.719 | remaining NAD [13] 10 nM | luciferase signal [14] 64 AU | log fold change Tl+ flux (F380Y) 0.0065 | log fold change Tl+ flux (F380Y/beta1) 0.0554 | log fold change Tl+ flux (F380Y/beta2Delta) 0.0431
0.516 and -0.377 and -0.412: z-score [12, 18]

CCC(C)(C)C(=O)O[C@H]1C[C@@H](C)C=C2C=C[C@H](C)[C@H](CC[C@@H]3C[C@@H](O)CC(=O)O3)[C@H]21
-0.283 and -0.755: z-score [12, 18]
7.6%: nuclear beta-catenin stimulation ([1]; stimulation, at 2 µM)
inactive: nuclear beta-catenin stimulation ([1]; at 10 µM) 15.9% | insulin secretion stimulation [2] 13.1% | inhibition [9] 2.59% | mean signal [10] 230 | red/green cell ratio (normalised) [11] 0.86 | z-score [12, 17] -2.63 and -1.16 | remaining NAD [13] 10 nM | luciferase signal [14] 220 AU | log fold change Tl+ flux (F380Y) 0.085 | log fold change Tl+ flux (F380Y/beta1) 0.0381
active: viability decrease [3] 95.1% | tube area decrease [4] 91% | GLP1 secretion stimulation [5] 28% | inhibition of viability [6] 86% | viability decrease (inhibition) [7] 119% | viability decrease (inhibition) [8] 77.8% | log fold change Tl+ flux (F380Y/beta2Delta) 0.0908
0.75: normalised cell number [11, 15]
0.65: normalised cell number [11, 16]
